Growth data for six compounds are collected here from PubChem BioAssay (NCI).

About 83,000 compounds went through this panel and 20% of them were active in at least one assay; those are over-represented in the sample as a whole.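 Plates (96-well) were seeded with cells, treated with compound at one concentration, and incubated for 48 hours before percent growth was determined.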 Unmarked numbers belong to inactive results. Active and inactive are the calls of the source. The calls were made as follows: active = growth percent below 10; inactive = the rest.

Among the test systems are DU-145 prostate; K-562 leukemia; MALME-3M melanoma; MDA-MB-231 breast; RXF 393 renal; SF-268 CNS; SF-295 CNS; SF-539 CNS; UACC-257 melanoma; HCT-15 colon; HT29 colon; SNB-75 CNS; SNB-19 CNS; U251 CNS; PC-3 prostate; SK-MEL-5 melanoma; UACC-62 melanoma; LOX IMVI melanoma; SK-MEL-28 melanoma.
Experiment in all cases: NCI-60 one-dose screen, 48 h (100 = growth as untreated, 0 = no growth, -100 = all killed)
Common to all, as to details: 10 µM unless noted

As to `CCCCn1c(-c2ccc(C(=O)O/N=C(\N)c3ccc(OC)cc3)cc2)nc(-c2ccccc2)c1-c1ccccc1`, the growth is -93.4% (active) with DU-145 prostate; -41% (active) in the experiment with K-562 leukemia; -51.7% (active) in the experiment with MALME-3M melanoma; -6.79% (active) in the experiment on MDA-MB-231 breast; -49.8% (active) with RXF 393 renal; 9.12% (active) in the experiment on SF-268 CNS. Moreover, the growth in the experiment on SF-295 CNS was -40.8% (active); with SF-539 CNS, -77.6% (active); with UACC-257 melanoma, 43.7%; with HCT-15 colon, -47.5% (active); in the experiment on HT29 colon, 21.8%; in the experiment on SNB-75 CNS, -31.1% (active). Moreover, the growth with SNB-19 CNS was 23.9%; in the experiment on U251 CNS, -52.6% (active); in the experiment on PC-3 prostate it was -7.41% (active); in the experiment with SK-MEL-5 melanoma, 41.8%; with UACC-62 melanoma, 29.1%; in the experiment on LOX IMVI melanoma, -93.1% (active). For the same compound, the growth in the experiment with SK-MEL-28 melanoma is 47%.

`Cc1ccc(-c2nn(C)c(=O)c3noc(-c4ccc(C)cc4)c23)cc1`: the growth in the experiment with DU-145 prostate was 35.3%; in the experiment with K-562 leukemia, 17%; in the experiment on MALME-3M melanoma it was 73.9%; with MDA-MB-231 breast it was 58.3%; in the experiment with RXF 393 renal, 13.6%; with SF-268 CNS it was 55.1%. Moreover, the growth in the experiment on SF-295 CNS was 41.2%; with SF-539 CNS it was -4.12% (active); with UACC-257 melanoma it was 62.8%; in the experiment on HCT-15 colon it was 32.3%; with HT29 colon, 9.47% (active); with SNB-75 CNS it was -21.4% (active). In addition, the growth in the experiment with SNB-19 CNS was 32.9%; in the experiment on U251 CNS, 27.4%; in the experiment on PC-3 prostate it was 26.1%; in the experiment on SK-MEL-5 melanoma, 21.5%; in the experiment on UACC-62 melanoma, 38.5%; in the experiment on LOX IMVI melanoma it was 44.3%. Besides, the growth in the experiment with SK-MEL-28 melanoma was 70.5%.

As for `Cc1ccc(C(=O)N/N=C/c2cccc(Oc3ccccc3)c2)cn1`, the growth in the experiment on DU-145 prostate is 88.7%; in the experiment on K-562 leukemia, 23.8%; in the experiment on MALME-3M melanoma, 64.8%; in the experiment with MDA-MB-231 breast, 65.3%; in the experiment on RXF 393 renal it was 71.6%; with SF-268 CNS it was 79.1%. The growth is 41.6% with SF-295 CNS; 72.9% with SF-539 CNS; 72.4% with UACC-257 melanoma; 38.5% with HCT-15 colon; 20% in the experiment with HT29 colon; 65.7% in the experiment on SNB-75 CNS. Besides, the growth in the experiment with SNB-19 CNS was 65.6%; in the experiment with U251 CNS, 58.9%; in the experiment with PC-3 prostate it was 76.7%; in the experiment with UACC-62 melanoma, 38.3%; in the experiment with LOX IMVI melanoma, 63.9%; in the experiment with SK-MEL-28 melanoma it was 63.7%.

As for `Cc1nc(/N=C(\N)NC(=O)Nc2cccc(Cl)c2)sc1C`, the growth with DU-145 prostate was 90%; in the experiment on K-562 leukemia, 17%; in the experiment with MALME-3M melanoma it was 62%; in the experiment with MDA-MB-231 breast, 87.9%; with RXF 393 renal, 87.8%; in the experiment on SF-268 CNS, 89.5%. Besides, the growth is 77.2% in the experiment with SF-295 CNS; 78.3% in the experiment on SF-539 CNS; 71.7% with UACC-257 melanoma; 32% with HCT-15 colon; 30.2% in the experiment with HT29 colon; 21.9% in the experiment with SNB-75 CNS. In addition, the growth is 83.2% in the experiment with SNB-19 CNS; 83.5% with U251 CNS; 81.5% in the experiment on PC-3 prostate; 80.2% with SK-MEL-5 melanoma; 60.5% in the experiment with UACC-62 melanoma; 68.8% in the experiment on LOX IMVI melanoma. In addition, the growth in the experiment with SK-MEL-28 melanoma was 69%.

On to `CCc1cccc2c3c(sc12)C(c1ccc(F)cc1)C(C#N)=C(N)O3` (configuration not stated), for which the growth with DU-145 prostate was 24.5%; in the experiment with K-562 leukemia, 12.4%; with MALME-3M melanoma, 75.9%; in the experiment with MDA-MB-231 breast, 21.1%; in the experiment with RXF 393 renal it was 1.43% (active); in the experiment with SF-268 CNS, 54.5%. Further, the growth with SF-295 CNS was 8.12% (active); in the experiment with SF-539 CNS it was 2.76% (active); in the experiment on UACC-257 melanoma it was 74.2%; with HCT-15 colon, 14.5%; with HT29 colon, 12.7%; in the experiment on SNB-75 CNS, 24.1%. The growth with SNB-19 CNS is 39.8%; in the experiment with U251 CNS, 29.2%; in the experiment with PC-3 prostate it was 20.4%; in the experiment on SK-MEL-5 melanoma, 27.4%; in the experiment on UACC-62 melanoma it was 39%; in the experiment on SK-MEL-28 melanoma it was 60.5%.

With `COc1cc(C(=O)N/N=C/c2cc3cc(OCc4ccccc4)ccc3nc2OC)cc(OC)c1OC`, the growth is 102% in the experiment with DU-145 prostate; 74.6% in the experiment on K-562 leukemia; 110% with MALME-3M melanoma; 94.7% in the experiment on MDA-MB-231 breast; 79.6% in the experiment on RXF 393 renal; 79.7% in the experiment with SF-268 CNS. In addition, the growth with SF-295 CNS was 98.4%; in the experiment with SF-539 CNS, 85.8%; in the experiment with UACC-257 melanoma, 79.2%; with HCT-15 colon, 80.3%; in the experiment with HT29 colon, 82.9%; with SNB-75 CNS, 77.7%. Moreover, the growth with SNB-19 CNS is 90.3%; in the experiment on U251 CNS, 84.8%; with PC-3 prostate, 68.1%; with SK-MEL-5 melanoma, 63.7%; with UACC-62 melanoma it was 84.3%; with LOX IMVI melanoma it was 81.9%. Moreover, the growth in the experiment on SK-MEL-28 melanoma was 100%.
